Source: PubChem BioAssay (National Center for Advancing Translational Sciences (NCATS))
A selection: hits, their analogues and other compounds. The true share with any hit is near 19%.
HT1080 IDH1KD tx: qHTS for induction of synthetic lethality in tumor cells producing 2HG: qHTS for the HT-1080-IDH1KD cell line; 2% of 360,000 active; AID 686971, 2013; HT-1080 IDH1 knockdown viability, ATP luminescence, 48 h; Potency, µM (highest dose often 46.1 µM), usual class: cytotoxic
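IDH1KD HT-1080 cells, 750/well, RPMI + 5% FBS; compound pinned after 2 h settling; 48 h, 37 °C; CellTiter-Glo luminescence; % activity normalised to DMSO and no-cell wells; curves fitted, classed by r2 and efficacy.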
DT40 TDP1 no CPT: qHTS for Inhibitors of human tyrosyl-DNA phosphodiesterase 1 (TDP1): qHTS in cells in absence of CPT. DT40 Tdp1-/- hTDP1 cells, no CPT, ATP luminescence, 48 h. 15% of 420,000 active. Potency, µM (highest dose often 46.2 µM), actives largely listed as inhibitors. AID 686978, 2013; also: nearly all actives have a fitted effect of over 55% in size
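Chicken DT40 Tdp1-/- cells complemented with human TDP1, screened without camptothecin (DMSO vehicle only), 400 cells/well. Compounds pin-transferred, cells incubated at 37 °C for at least 48 hr. Growth read as ATP-dependent luminescence (CellTiter-Glo, 30 min at RT).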
IL1B secr inh: qHTS for Inhibitors of Inflammasome Signaling: IL-1-beta AlphaLISA Primary Screen. THP-1 LPS/ATP IL-1B secretion, AlphaLISA, 16 h; active compounds read low. activity change, % at 57.5 µM. 4.7% of 360,000 active; in the data active = activity change below about -50%; inconclusive = mostly about -30% to -49%
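THP-1 cells pretreated 1 hr with compounds (up to 57.5 uM final), then stimulated with LPS (250 ng/mL final) plus ATP (1.25 mM final); secreted IL-1B measured by AlphaLISA after 16 hr, decreased signal indicating inhibition.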
HT1080-NT tox: qHTS for induction of synthetic lethality in tumor cells producing 2HG: qHTS for the HT-1080-NT fibrosarcoma cell line; 1.6% of 360,000 active; Potency, µM (titrated, usually from 46.1 µM), usual class: cytotoxic; HT-1080-NT fibrosarcoma viability, CellTiter-Glo ATP luminescence, 48 h;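 also: NT is the 2HG producing partner of a matched IDH1 knockdown line; nearly all actives have a fitted effect of over 55% in size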
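Fibrosarcoma NT cells, 750 per well in 5% FBS RPMI, were exposed to compound for 48 hours. Viability: CellTiter-Glo luminescence.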
DT40 TDP1 CPT: qHTS for Inhibitors of human tyrosyl-DNA phosphodiesterase 1 (TDP1): qHTS in cells in presence of CPT; chicken DT40 Tdp1-/-;hTDP1 cells + 20 nM CPT, ATP luminescence, 48 h; Potency, µM (highest dose often 46.2 µM), usual class: inhibitors; 12% of 420,000 active; also: nearly all actives have a fitted effect of over 55% in size
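Cell growth measured by CellTiter-Glo luminescence after a minimum 48 h, 37 C compound exposure with 20 nM CPT in Tdp1-knockout DT40 cells stably expressing hTDP1, seeded 400/well; qHTS titration format.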
Of the large screens only hits and unclear results are named; the others gave an inactive call. Unless noted, calls follow the shape of the dose curve; as a rule, active = well fitted curve in the direction sought with a large enough effect; inconclusive = small, poorly fitted or top-dose-only effect, or another doubt; inactive = no such curve, though single readings can be large; an effect the other way counts as inactive or inconclusive.

O=C(Nc1cccc(Cl)c1)NC1CC2CCC(C1)N2Cc1ccco1 (stereo not given)	DT40 TDP1 no CPT inconclusive, DT40 TDP1 CPT inconclusive
Cn1c(=O)c(C(=O)Nc2ncccc2O)c(O)c2ccccc21	HT1080 IDH1KD tx inconclusive, DT40 TDP1 no CPT inconclusive, HT1080-NT tox inconclusive
COc1cccc(N2CCN(S(=O)(=O)c3ccc(-n4cnnn4)cc3)CC2)c1	DT40 TDP1 no CPT inconclusive
Cn1c(Cl)nc2c1c(=O)n(Cc1cccc(Br)c1)c(=O)n2C	DT40 TDP1 no CPT inconclusive, DT40 TDP1 CPT inconclusive
O=C(Nc1ccccc1C(=O)N/N=C/c1ccncc1)c1ccccc1	HT1080 IDH1KD tx 9.2µM, DT40 TDP1 no CPT 20.6µM, HT1080-NT tox 20.6µM, DT40 TDP1 CPT inconclusive
COc1cccc(CNC(=O)C(C)n2ncn3cccc3c2=O)c1OC (stereo not given)	none (no result: HT1080 IDH1KD tx, IL1B secr inh, HT1080-NT tox)
COc1ccccc1NC(=O)COC(=O)C1=NN(c2ccccc2)C(=O)CC1	none
O=C(/C=C/Sc1ccccc1)c1ccccc1	HT1080 IDH1KD tx 5.62µM, DT40 TDP1 no CPT 5.17µM, IL1B secr inh -103.7, HT1080-NT tox 2.82µM, DT40 TDP1 CPT 5.8µM
Cc1ccc(NC(=O)Cn2c(=O)cc(-c3ccccc3)c3c(C)nn(C)c32)c(Cl)c1	none (no result: HT1080 IDH1KD tx, IL1B secr inh, HT1080-NT tox)
CCn1c2ccccc2c2n[nH]c(=S)nc21	DT40 TDP1 no CPT inconclusive
COc1ccc(C=O)cc1OS(=O)(=O)c1ccc(NC(C)=O)cc1	HT1080 IDH1KD tx inconclusive, DT40 TDP1 no CPT 3.7µM, DT40 TDP1 CPT inconclusive
COc1cc(O)c(C(CC(=O)N2CCCCC2)c2ccc3c(c2)OCO3)c(OC)c1 (stereo not given)	DT40 TDP1 no CPT inconclusive
COc1cc(OC)cc(-c2nc3nc(C)c(CCC(=O)Nc4ccc(C)c(C)c4)c(C)n3n2)c1	none (no result: HT1080 IDH1KD tx, IL1B secr inh, HT1080-NT tox)
CC(=O)Nc1ccc(S(=O)(=O)N(C)CC(=O)N2CCN(C(=O)c3ccco3)CC2)cc1	none
S=c1[nH]nc(-c2ccc3ccccc3n2)n1-c1cc(Cl)cc(Cl)c1	DT40 TDP1 no CPT 16.4µM, DT40 TDP1 CPT inconclusive
O=C1C=CC(=O)N1c1ccc(Nc2ccccc2)cc1	DT40 TDP1 no CPT 5.8µM, DT40 TDP1 CPT 5.8µM
CN(C(=O)c1cccc(NC(=O)Cc2ccc(NC(=O)C3CCCN(C(=O)CCc4ccccc4)C3)cc2)c1)C1CCCC1 (stereo not given)	DT40 TDP1 no CPT 16µM, DT40 TDP1 CPT inconclusive
O=[N+]([O-])c1ccc(-c2csc(Nc3ccccc3)n2)cc1	DT40 TDP1 no CPT 12.6µM, DT40 TDP1 CPT inconclusive (no result: IL1B secr inh)
CC(C)NC(=O)Nc1cccc2c1O[C@H](CN(C)C(=O)NC(C)C)[C@@H](C)CN([C@H](C)CO)C2=O	none
Cc1ccc2oc(-c3ccccc3)c(C(=O)O)c(=O)c2c1	HT1080 IDH1KD tx inconclusive, DT40 TDP1 no CPT 23µM, DT40 TDP1 CPT inconclusive
CC(=O)c1ccc(NC(=O)Nc2ccc3snnc3c2)cc1	DT40 TDP1 no CPT 21µM, DT40 TDP1 CPT 12µM (no result: HT1080 IDH1KD tx, IL1B secr inh, HT1080-NT tox)
COC(=O)c1ccc(C(=O)N2CCCC(C)(C(=O)NS(=O)(=O)C3CC3)C2)cc1 (stereo not given)	DT40 TDP1 no CPT 1.46µM, DT40 TDP1 CPT inconclusive
Fc1cccc(Cl)c1-c1nnc2ccc3ccccc3n12	DT40 TDP1 no CPT 10.3µM, DT40 TDP1 CPT 25.9µM
CC(C)c1ccc(NC(=O)NC2(C(=O)NCc3cccnc3)CCCCC2)cc1	none
Cc1noc(C)c1CSCC(=O)Nc1cc(S(=O)(=O)N2CCCCC2)ccc1OC(C)C	DT40 TDP1 no CPT 23µM, DT40 TDP1 CPT 12µM
CN(CC(=O)Nc1cccc(F)c1)CC(=O)Nc1cccc(S(=O)(=O)N2CCCCCC2)c1	DT40 TDP1 no CPT 16µM, IL1B secr inh inconclusive, DT40 TDP1 CPT 16µM
COC(=O)C1=CN(c2ccc(N3CCOCC3)cc2)C(N)=C(C#N)C1c1cccc(F)c1 (stereo not given)	DT40 TDP1 no CPT 8.2µM, DT40 TDP1 CPT inconclusive
COc1ccc(C[C@H]2CN3C(=NC[C@H]3Cc3ccccc3)N2CCNC(=O)CCC2CCCCC2)cc1	DT40 TDP1 no CPT 26µM, DT40 TDP1 CPT inconclusive
